The source of these data is PubChem BioAssay (NCATS).

Inconclusive results are not listed. Where a call stands in place of a potency, no number is given. A number with no mark means an inactive call. The source made the active and inactive calls. Calls come from the whole dose curve; as a rule, active = well fitted cell-killing curve with a large enough effect; inconclusive = small, poorly fitted or top-dose-only effect, or effect the other way; inactive = flat fitted curve, though single readings scatter. Where a SMILES comes first, the peptide text is derived from it. [ ]: non-standard residue; d: D form.

The test system of the assay is Tov-21-G. As to the kind of experiment: Primary qHTS to identify gynecologic anti-cancer compounds using libraries of approved drugs and bioactive compounds (AID 1345084). Note: nearly all actives have a fitted effect of over 55% in size. Conditions: Gynecologic cancer cell panel viability, ATPlite luminescence, 48 h; series mostly up to 57.5 µM. In a few lines:
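Cells, 1,000 per well, were allowed to settle for 16 h at 37 C before compound addition. Five concentrations were tested for 48 h, and viability was read by ATPlite luminescence after 15 min at room temperature.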
(Quantitative high-throughput screening tests each substance at several concentrations.)
In the case of `COc1ccc(C(OC2OC(CO)C(O)C(O)C2O)C(C)O)cc1` (configuration not stated), the Potency entry was “inactive”.

For the compound `CCOC(=O)N1CCC(NCCNC(=O)c2ccccc2C)CC1`, the Potency result was “inactive”.

With `CCC(C)C(=O)O[C@@H]1[C@@H](O)[C@@H](O[C@H]2O[C@H](CO)[C@@H](O)[C@H](O)[C@H]2O)O[C@H](CO)[C@H]1O` (some centres not stated), the Potency entry was “inactive”.

For `Nc1ncnc2c1ncn2[C@H]1CCCO1`, the Potency result is “inactive”.

On to `COc1cc(-c2cccc(O)c2)cc2c1OCO2`, for which the Potency result is “inactive”.

As to `Nc1nc(CC(=O)Nc2ccc(CCNCC(O)c3ccccc3)cc2)cs1` (configuration not stated), the Potency entry was “inactive”.

Turning to `O=C(/C=C/c1c(C(=O)O)[nH]c2cc(Cl)cc(Cl)c12)Nc1ccccc1`, the Potency entry is “inactive”.

Regarding `CC1CCC2C(C)(C)C(O)CCC2(C)C12Cc1c(O)cc3c(c1O2)CN=C3N` (configuration not stated), the Potency entry was “inactive”.

On to `CC[C@H]1OC(=O)C[C@@H](O)[C@H](C)[C@@H](O[C@@H]2O[C@H](C)[C@@H](O)[C@H](N(C)C)[C@H]2O)[C@@H](CCN2C[C@H](C)C[C@H](C)C2)C[C@@H](C)C(=O)/C=C/C(C)=C/[C@@H]1CO[C@@H]1O[C@H](C)[C@@H](O)[C@@H](OC)[C@H]1OC`, for which the Potency result is “inactive”.

`C[C@]12C=CC(=O)C=C1CC[C@@H]1[C@@H]2[C@@H](O)C[C@@]2(C)[C@H]1CC[C@]2(O)C(=O)COC(=O)CCC(=O)O`: the Potency result was “inactive”.

Take `CC(C)=CCc1ccc(Oc2c(O)cc(C)cc2CO)c(C(=O)O)c1O`: the Potency entry was “inactive”.

`NS(=O)(=O)NCCNc1nonc1C(=Nc1ccc(F)c(Br)c1)NO`: the Potency entry is “inactive”.

For the compound `CCC(=O)NS(=O)(=O)c1ccc(-c2c(-c3ccccc3)noc2C)cc1`, the Potency result is “inactive”.

On to `CC(=O)OC1C(O)C(C)=C(CCC(C)CC(=O)O)C2(C)CCCC(C)(C)C12` (configuration not stated), for which the Potency result was “inactive”.

Take `COC1=CC(=O)O[C@@H](/C=C/c2ccccc2)[C@@H]1O`: the Potency result is “inactive”.

As to `C[C@@H]1O[C@@H](O[C@@H]2[C@@H](O)[C@@H](O)[C@H](O[C@@H]3[C@@H](O)[C@@H](O[C@]4(CO)O[C@H](CO)[C@@H](O)[C@@H]4OC(=O)/C=C/c4ccc(O)cc4)O[C@H](CO)[C@H]3OC(=O)/C=C/c3ccc(O)cc3)O[C@H]2C)[C@H](O)[C@H](O)[C@H]1O`, the activity change, negative = cytotoxicity is -2.88% [at 11.6 µM].

As for `COC(=O)[C@@H]1C2CC3c4[nH]c5ccccc5c4CCN3CC2CC[C@@H]1O` (some centres not stated), the Potency entry is “inactive”.

In the case of `C[C@@H]1O[C@@H](O[C@H]2[C@H](OC(=O)[C@]34CCC(C)(C)C[C@H]3C3=CCC5[C@@]6(C)CC[C@H](O[C@@H]7O[C@H](CO[C@@H]8OC[C@H](O)[C@H](O)[C@H]8O)[C@@H](O)[C@H](O)[C@H]7O)C(C)(C)C6CC[C@@]5(C)[C@]3(C)C[C@H]4O)OC[C@@H](O)[C@@H]2O)[C@H](O)[C@H](O)[C@H]1O[C@@H]1OC[C@H](O)[C@H](O[C@@H]2OC[C@@H](O)[C@H](O)[C@H]2O)[C@H]1O` (some centres not stated), the activity change, negative = cytotoxicity was -9.88% [at 6.55 µM].

Regarding `CC(=O)N[C@H](Cc1ccc(O)cc1)C(=O)N[C@H](CCCN=C(N)N)C(=O)N[C@H](Cc1ccccc1)C(N)=O` (Ac-[dY]-[dR]-[dF]-NH2), the Potency result was “inactive”.

With `CC(NCc1ccc(OCc2cccc(F)c2)cc1)C(N)=O` (configuration not stated), the Potency result was “inactive”.

In the case of `Cc1coc2c1CC1OC1(C)CCC1OC1(C)C2` (configuration not stated), the Potency result was “inactive”.

For `C[C@]12CCC[C@](C)(C(=O)O)C1CCC13C=C(CO)C(CCC12)C3` (some centres not stated), the Potency entry was “inactive”.

In the case of `COc1cc(/C=C/C(=O)OC(C)(C)C(OC2OC(CO)C(O)C(O)C2O)C(=O)OCc2ccc(OC3OC(CO)C(O)C(O)C3O)cc2)ccc1O` (configuration not stated), the Potency entry is “inactive”.

As to `COc1cc2c(cc1OC)CN(C(=O)[C@@H](NCc1ccncc1)C(C)(C)C)CC2`, the Potency result was “inactive”.

`O=C1NCc2nc3ccccc3c(=O)n2C1Cc1c[nH]c2ccccc12` (configuration not stated): the Potency result was “inactive”.

For `CC1=CC(=O)CC(C)(C)C1CCC(C)OC1OC(COC(=O)c2cc(O)c(O)c(O)c2)C(O)C(O)C1O` (configuration not stated), the Potency result was “inactive”.

For the compound `CC1C/C=C/C=C\CCCCC(O)C/C=C/C(=O)O1` (configuration not stated), the Potency result was “inactive”.

Regarding `CO[C@@]12CC3[C@@H]([C@@H](O)[C@@H](OC(C)=O)C4[C@](C)(COC(C)=O)CCC[C@]34C)[C@@H](C)C1=CC(=O)O2` (some centres not stated), the Potency entry was “inactive”.

As to `CC1(C)CCCC2(C)C(CO)C3CCC2C31` (configuration not stated), the Potency result is “inactive”.

Regarding `O=C(O[C@H]1[C@@H]2C=CO[C@@H](O[C@@H]3O[C@H](CO)[C@@H](O)[C@H](O)[C@H]3O)[C@@H]2[C@@]2(CO)O[C@@H]12)c1ccc(O)c(O)c1`, the Potency result is “inactive”.

Turning to `C=CC(C)(C)C12CC3C(=O)NC(Cc4cnc[nH]4)C(=O)N3C1Nc1ccccc12` (configuration not stated), the Potency entry is “inactive”.

With `C=C1C2=CC(O)C(C)C1(C)CC/C(C)=C/CCC1(C)OC1C2=O` (configuration not stated), the Potency result is “inactive”.

Regarding `C[C@H]1CN(C[C@H](Cc2ccccc2)C(=O)NCC(=O)O)CC[C@@]1(C)c1cccc(O)c1`, the Potency result is “inactive”.

Regarding `CCC[C@@H]1C[C@@H](C(=O)N[C@@H]([C@H]2O[C@H](SC)[C@H](OP(=O)(O)O)[C@@H](O)[C@H]2O)[C@H](C)Cl)N(C)C1`, the Potency entry is “inactive”.

Turning to `COc1cc(/C=C/CO)ccc1O[C@@H]1O[C@H](CO)[C@@H](O)[C@H](O)[C@H]1O`, the Potency entry is “inactive”.

As to `CC1(O)CCC2C(C(=O)O)=COC(OC3OC(CO)C(O)C(O)C3OC(=O)/C=C/c3ccc(O)cc3)C21` (configuration not stated), the Potency entry was “inactive”.

For `C[C@@H](Nc1cc(NS(=O)(=O)N2CCC2)nc(SCc2cccc(F)c2F)n1)[C@@H](O)CO`, the Potency result is “inactive”.
